KCNH2 3.1 inh: KCNH2 3.1 (human) potassium channel inhibition. U2OS KCNH2 3.1, thallium flux FluxOr; stronger effect = lower value. actives 0.95% (n = 340,000). activity change, % (tested at about 1.8 µM);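 active means maximum activity change below -70%; inconclusive means maximum activity change from -70% to -50%; inactive means maximum activity change above -50%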;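 further: thallium influx rate constant from kinetic fluorescence after stimulation buffer; on the % scale 0 is the no-effect control and ±100 the full control effect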
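Measured as rate of thallium-driven FluxOr signal in transduced U2OS cells carrying the 3.1 channel, read kinetically for 2 min upon stimulation; values are rate constants scaled to DMSO control wells.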
SW480 rerep: inducers of DNA re-replication in SW480 colon cancer cells. SW480 DNA re-replication, Hoechst DNA content imaging, 48 h. Potency, µM (highest dose often 46.1 µM), without a hit: at the highest dose re-replication activation, most hits filed as activators. actives 1.8% (n = 340,000); further: potency means the concentration at half of the fitted maximal effect; % of control where 0% means no effect; nearly all actives have a fitted effect of over 55% in size
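SW480 cells exposed to compounds for 48 hr at 37 C, 5% CO2, then Hoechst-stained 40 min. Nuclear DNA content imaged by fluorescence scanning (405 nm excitation, 500-530 nm emission); re-replication scored as increased high-intensity nuclei.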
MCF10A rereplic: inducers of DNA re-replication in MCF 10A breast cells; MCF 10A DNA re-replication, Hoechst nuclear intensity, 48 h; Potency, µM (series often up to 46.1 µM), for the others: at the highest dose activity, positive = re-replication, hits mostly activators; actives 2.9% (n = 350,000); AID 624296; further: potency means the concentration at half of the fitted maximal effect; % of control where 0% means no effect; nearly all actives have a fitted effect of over 50% in size
KB-3-1 tox: kills parental KB-3-1 adenocarcinoma cells; KB-3-1 viability, CellTiter-Glo ATP luminescence, 72 h; Potency, µM (series often up to 46.1 µM), actives largely listed as cytotoxic; actives 1.4% (n = 400,000); AID 1347075; further: potency means the concentration at half of the fitted maximal effect; on the % scale 0 is the no-effect control and ±100 the full control effect; nearly all actives have a fitted effect of over 60% in size
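Cells are dispensed, compounds pinned in, plates held at 37 °C for 72 h, then CellTiter-Glo is added and luminescence read after 10 minutes. Cell line: parental KB-3-1 in phenol-red-free DMEM, 10% FBS.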
KB-V1 cytotox: kills drug-selected multidrug resistant KB-V1 cells; actives 3.4% (n = 400,000); AID 1347076; Potency, µM (series often up to 46.1 µM), actives largely listed as cytotoxic; KB-V1 MDR cells viability, CellTiter-Glo, 72 h; further: potency means the concentration at half of the fitted maximal effect; on the % scale 0 is the no-effect control and ±100 the full control effect; nearly all actives have a fitted effect of over 60% in size
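Cytotoxicity via CellTiter-Glo luminescence after 72 h compound exposure at 37 degrees C. Cells: drug-selected KB-V1 line, DMEM phenol-red free plus 10% FBS. Compounds tested at multiple concentrations; normalized data fitted to concentration-effect curves.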
hERG WT inh: KCNH2 (human, wildtype) channel inhibition | Q12809 | U2OS, BacMam KCNH2, thallium flux FluxOr; stronger effect = lower value | activity change, % at 1.84 µM | actives 0.37% (n = 340,000) | AID 720551;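 active means maximum activity change below -70%; inconclusive means maximum activity change between -70% and -50%; inactive means maximum activity change above -50%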; further: on the % scale 0 is the no-effect control and ±100 the full control effect
Target sequence (Q12809 whole entry, looked up): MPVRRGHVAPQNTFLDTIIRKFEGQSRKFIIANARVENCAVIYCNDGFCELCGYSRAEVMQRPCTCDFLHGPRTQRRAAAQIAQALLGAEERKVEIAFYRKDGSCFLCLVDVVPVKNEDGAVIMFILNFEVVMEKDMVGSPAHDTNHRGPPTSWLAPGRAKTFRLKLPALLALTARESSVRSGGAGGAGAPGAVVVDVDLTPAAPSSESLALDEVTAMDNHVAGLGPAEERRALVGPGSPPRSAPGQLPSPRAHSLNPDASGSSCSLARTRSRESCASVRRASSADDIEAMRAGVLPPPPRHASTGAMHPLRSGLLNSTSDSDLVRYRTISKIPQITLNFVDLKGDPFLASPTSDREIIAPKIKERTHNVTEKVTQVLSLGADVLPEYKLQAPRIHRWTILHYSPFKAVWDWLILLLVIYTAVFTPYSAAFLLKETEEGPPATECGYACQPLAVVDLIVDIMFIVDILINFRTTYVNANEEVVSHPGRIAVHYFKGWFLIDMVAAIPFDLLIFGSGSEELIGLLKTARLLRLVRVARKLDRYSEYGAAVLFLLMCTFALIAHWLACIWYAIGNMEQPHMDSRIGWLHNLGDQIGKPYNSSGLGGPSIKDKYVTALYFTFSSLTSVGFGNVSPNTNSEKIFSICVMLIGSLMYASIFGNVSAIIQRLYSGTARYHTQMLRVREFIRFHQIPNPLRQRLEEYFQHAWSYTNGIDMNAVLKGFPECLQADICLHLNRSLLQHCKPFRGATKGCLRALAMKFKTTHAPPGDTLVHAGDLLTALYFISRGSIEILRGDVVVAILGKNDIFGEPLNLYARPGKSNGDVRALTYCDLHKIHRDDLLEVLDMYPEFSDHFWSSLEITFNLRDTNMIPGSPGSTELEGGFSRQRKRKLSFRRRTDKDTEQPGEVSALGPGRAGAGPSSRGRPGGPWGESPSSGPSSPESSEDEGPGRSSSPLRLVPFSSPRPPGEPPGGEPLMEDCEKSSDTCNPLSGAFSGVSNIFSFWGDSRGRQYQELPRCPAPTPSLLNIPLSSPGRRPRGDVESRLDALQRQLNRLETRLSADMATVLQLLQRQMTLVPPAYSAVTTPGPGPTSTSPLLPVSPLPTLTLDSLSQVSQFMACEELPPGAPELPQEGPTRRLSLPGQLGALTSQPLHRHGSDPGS
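U2OS cells transduced with wild-type KCNH2 virus are loaded with FluxOr dye for 45 min, and thallium flux is measured in kinetic reads before and after stimulation buffer. Rate constants are normalized to DMSO controls.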
* hit, by the source's call. Sampled rows, rich in hits. Any-hit rate of the full collection: about 7.6%. Unless noted, the call rests on the fitted dose curve; in most records, active means well fitted curve in the direction sought with a large enough effect; inconclusive means small, poorly fitted or top-dose-only effect, or another doubt; inactive means no such curve, though single readings can be large; an effect the other way counts as inactive or inconclusive.

Results for COc1ccc(Oc2cc(NN3CCCCC3)c([N+](=O)[O-])cc2[N+](=O)[O-])cc1OC ?
KCNH2 3.1 inh: 0; SW480 rerep: -18%; MCF10A rereplic: 0%; KB-3-1 tox: inactive; KB-V1 cytotox: inactive; hERG WT inh: -3

Results for NS(=O)(=O)c1ccc(Sc2nc3ccccc3s2)c([N+](=O)[O-])c1 ?
KCNH2 3.1 inh: -6; SW480 rerep: -22%; MCF10A rereplic: 5.8µM*; KB-3-1 tox: inactive; KB-V1 cytotox: inconclusive; hERG WT inh: 2

How did C[C@H](CO)N1C[C@H](C)[C@@H](CN(C)C(=O)Nc2ccc(C(F)(F)F)cc2)Oc2c(NC(=O)NC3CCCCC3)cccc2C1=O do in these assays?
KCNH2 3.1 inh: -1; SW480 rerep: -46%; MCF10A rereplic: 3.3µM*; KB-3-1 tox: inconclusive; KB-V1 cytotox: inactive; hERG WT inh: 8

What do the screens show for `CN(C)S(=O)(=O)c1ccc(NC(=O)COC(=O)CC2CC3CCC2C3)cc1` (stereo not given)?
KCNH2 3.1 inh: 10; SW480 rerep: -13%; MCF10A rereplic: -8%; KB-3-1 tox: inactive; KB-V1 cytotox: inconclusive; hERG WT inh: 3

What do the screens show for `Cc1cc(C)c(OCC(=O)Nc2ccccc2N2CCOCC2)c(C)c1`?
KCNH2 3.1 inh: 5; SW480 rerep: inconclusive; MCF10A rereplic: inconclusive; KB-3-1 tox: 21µM*; KB-V1 cytotox: inactive; hERG WT inh: -9

Results for CC(C)(C)c1ccc(CN2N=Nc3ccccc3S2(=O)=O)cc1 ?
KCNH2 3.1 inh: 8; SW480 rerep: inconclusive; MCF10A rereplic: inconclusive; KB-3-1 tox: 12µM*; KB-V1 cytotox: 8.2µM*; hERG WT inh: 5

How did COc1cc(/C=C2\SC(=S)N(CCC(=O)N3CCCCC3)C2=O)cc(OC)c1OC do in these assays?
KCNH2 3.1 inh: -8; SW480 rerep: inconclusive; MCF10A rereplic: 21µM*; KB-3-1 tox: inconclusive; KB-V1 cytotox: inconclusive; hERG WT inh: -9

How did COc1cc2nc(N(CCCN(C)C)C(=O)c3ccc(S(=O)(=O)N4CCc5ccccc54)cc3)sc2cc1OC do in these assays?
KCNH2 3.1 inh: 34; SW480 rerep: inconclusive; MCF10A rereplic: 5%; KB-3-1 tox: inactive; KB-V1 cytotox: inactive; hERG WT inh: 6

What do the screens show for `COc1ccc(C(CNC(=O)c2ccc(S(=O)(=O)N3CC(C)CC(C)C3)cc2)N(C)C)cc1` (stereo not given)?
KCNH2 3.1 inh: -11; SW480 rerep: inconclusive; MCF10A rereplic: inconclusive; hERG WT inh: -83*

How did COc1cccc(-n2c(C)cc(/C=C3/C(=N)N4C(=NC3=O)SN=C4S(C)(=O)=O)c2C)c1 do in these assays?
KCNH2 3.1 inh: -6; SW480 rerep: 5%; MCF10A rereplic: 16µM*; KB-3-1 tox: inactive; KB-V1 cytotox: inactive; hERG WT inh: -4

Results for COc1ccccc1CNC(=O)C1CCN(S(=O)(=O)c2ccc3c(c2)NC(=O)CO3)CC1 ?
KCNH2 3.1 inh: -5; SW480 rerep: -20%; MCF10A rereplic: -5%; KB-3-1 tox: inactive; KB-V1 cytotox: inactive; hERG WT inh: -26

Results for O=C(CN(c1ccc(Cl)cc1)S(=O)(=O)c1ccc(Cl)c([N+](=O)[O-])c1)NCCc1ccc(F)cc1 ?
KCNH2 3.1 inh: -14; SW480 rerep: 6%; MCF10A rereplic: 3.7µM*; KB-3-1 tox: inactive; KB-V1 cytotox: inactive; hERG WT inh: 26

Results for CN(C)CCCn1cnc2c(c1=N)C(c1ccccc1)c1ccc3ccccc3c1O2 (stereo not given) ?
KCNH2 3.1 inh: -39; SW480 rerep: 5%; MCF10A rereplic: 18µM*; KB-3-1 tox: inactive; KB-V1 cytotox: inactive; hERG WT inh: -36

Results for C/C(=N\N1CCN(C2c3ccccc3-c3ccccc32)CC1)c1ccncc1 ?
KCNH2 3.1 inh: -3; SW480 rerep: -2%; MCF10A rereplic: 15%; KB-3-1 tox: inconclusive; KB-V1 cytotox: 18µM*; hERG WT inh: -4

What do the screens show for `O=C(O)c1ccc(-c2ccc(/C=N/Nc3ccc([N+](=O)[O-])cc3)o2)cc1`?
KCNH2 3.1 inh: -24; SW480 rerep: 18µM*; MCF10A rereplic: 18µM*; KB-3-1 tox: inactive; KB-V1 cytotox: inactive; hERG WT inh: -30

Results for COc1ccc(NC(=O)c2cc(Br)ccc2Cl)c([N+](=O)[O-])c1 ?
KCNH2 3.1 inh: 6; SW480 rerep: 14%; MCF10A rereplic: inconclusive; KB-3-1 tox: inactive; KB-V1 cytotox: inactive; hERG WT inh: 1

What do the screens show for `COc1ccc(C(=O)Nc2ccncc2)c(OC)c1`?
KCNH2 3.1 inh: 5; SW480 rerep: 9%; MCF10A rereplic: 8%; KB-3-1 tox: inactive; KB-V1 cytotox: inconclusive; hERG WT inh: 8

How did Cn1cccc1C(=O)OCC(=O)Nc1sccc1C#N do in these assays?
SW480 rerep: 0%; MCF10A rereplic: 0%; KB-3-1 tox: inconclusive; KB-V1 cytotox: 16µM*; hERG WT inh: -11

How did O=C(CSc1ccsc1[N+](=O)[O-])N1CCN(c2ccccc2)CC1 do in these assays?
KCNH2 3.1 inh: -2; SW480 rerep: -6%; MCF10A rereplic: -1%; KB-3-1 tox: 5.8µM*; KB-V1 cytotox: inconclusive; hERG WT inh: -3

How did CC(C)(C)OC(=O)N[C@H](Cc1ccccc1)C(=O)N1CCC[C@@H]1C(=O)O do in these assays?
KCNH2 3.1 inh: -2; SW480 rerep: -13%; MCF10A rereplic: 2%; KB-3-1 tox: inactive; KB-V1 cytotox: inactive; hERG WT inh: 7

Results for CCNC(=O)CN(CCc1ccccc1)S(=O)(=O)c1ccc(OC)cc1 ?
KCNH2 3.1 inh: -5; SW480 rerep: -6%; MCF10A rereplic: -3%; KB-3-1 tox: inactive; KB-V1 cytotox: 21µM*; hERG WT inh: 2

Results for COc1ccc(C(=O)Nc2nc(-c3cccs3)cs2)cc1 ?
KCNH2 3.1 inh: -2; SW480 rerep: -8%; MCF10A rereplic: inconclusive; KB-3-1 tox: inconclusive; KB-V1 cytotox: 5.8µM*; hERG WT inh: 5

What do the screens show for `COc1ccc(C(=O)c2ccc(C)cc2)c(OC)c1OC`?
KCNH2 3.1 inh: 14; SW480 rerep: inconclusive; MCF10A rereplic: 16µM*; KB-3-1 tox: inconclusive; KB-V1 cytotox: inconclusive; hERG WT inh: 1

How did CC(=O)N1CCN(c2cccc(Nc3nn4c(=O)c5ccccc5nc4s3)c2)CC1 do in these assays?
KB-3-1 tox: inactive; KB-V1 cytotox: inactive

Results for Cc1nn(CCOc2cccc(Br)c2)c(C)c1[N+](=O)[O-] ?
KCNH2 3.1 inh: 1; SW480 rerep: -7%; MCF10A rereplic: inconclusive; KB-3-1 tox: inactive; KB-V1 cytotox: inactive; hERG WT inh: 4

What do the screens show for `COc1ccc(Cl)cc1NC(=O)CN1c2ccccc2CC1C` (stereo not given)?
KCNH2 3.1 inh: -5; SW480 rerep: 5%; MCF10A rereplic: 14%; KB-3-1 tox: inconclusive; KB-V1 cytotox: 15µM*; hERG WT inh: 1

What do the screens show for `Cc1ccc(N(CC(=O)NCCc2ccc(Cl)cc2)S(=O)(=O)c2c(C)noc2C)cc1`?
KCNH2 3.1 inh: -6; SW480 rerep: 8%; MCF10A rereplic: 4%; KB-3-1 tox: inactive; KB-V1 cytotox: inactive; hERG WT inh: -2
